Key:
Settings in all cases: concentration: 1 μM, replicates: in singlicate; n = 1
[1] = system: MYO3A
[2] = system: MYO3B
[3] = system: T1, NDR1
T1 construct: gene STK38

[4] = system: NDR2
[5] = system: NEK10
[6] = system: NEK11
[7] = system: NEK1
[8] = system: NEK2
[9] = system: NEK3
[10] = system: NEK4
[11] = system: NEK5
[12] = system: NEK6
[13] = system: NEK7
[14] = system: NEK9
[15] = system: T2, NIK
T2 construct: gene MAP3K14

[16] = system: T3, NIM1
T3 construct: gene MGC42105

[17] = system: NLK
[18] = system: T4, OSR1
T4 construct: gene OXSR1

[19] = system: PAK1
[20] = system: PAK2
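Note: KINOMEscan kinase panel screen.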

Structure (SMILES)	%Inh [1]	%Inh [2]	%Inh [3]	%Inh [4]	%Inh [5]	%Inh [6]	%Inh [7]	%Inh [8]	%Inh [9]	%Inh [10]	%Inh [11]	%Inh [12]	%Inh [13]	%Inh [14]	%Inh [15]	%Inh [16]	%Inh [17]	%Inh [18]	%Inh [19]	%Inh [20]
CC(C)c1cc(-c2ccc3c(N)n[nH]c3c2)nc(N)n1 [GSK2250882]	9%	0%	17%	0%	8%	0%	0%	0%	0%	0%	0%	0%	0%	18%	0%	10%	19%	16%	20%	16%
COc1ccc(Nc2nccc(N3CCC(NC(=O)C(C)c4ccc(Cl)cc4)C3)n2)cc1 (centres unmarked) [GSK1379735]	0%	7%	0%	0%	7%	0%	0%	13%	0%	10%	32%	0%	6%	2%	12%	13%	14%	0%	16%	38%
O=C1NC(=O)C(c2ccc(Cl)cc2)=C1Nc1ccc(O)cc1 [SB-340867]	0%	0%	14%	12%	0%	0%	0%	0%	0%	0%	0%	0%	11%	0%	0%	0%	0%	0%	0%	7%
O=c1cc(N2CCOCC2)nc2n(Cc3cccc(Cl)c3Cl)c3ccccc3n12 [GSK2299009]	0%	6%	33%	0%	9%	0%	0%	14%	3%	8%	30%	4%	20%	24%	0%	2%	25%	11%	0%	5%
CNc1nc(-c2ccc3c(N)n[nH]c3c2)cc(N2C[C@@H](C(=O)Nc3ccccc3)CC[C@H]2C)n1 [GSK2298859]	27%	0%	22%	0%	13%	0%	0%	0%	0%	0%	7%	0%	0%	4%	0%	0%	0%	10%	0%	0%
CS(=O)(=O)CCNCc1nc(-c2ccc3ncnc(Nc4ccc5c(cnn5Cc5ccccc5)c4)c3c2)cs1.Cl.Cl [GW569716]	34%	0%	8%	0%	16%	29%	0%	0%	2%	3%	0%	0%	0%	0%	26%	41%	16%	0%	0%	1%
CSc1ccc(-c2nc3n(c2-c2ccncc2)CCC3)cc1 [SKF-105561]	1%	8%	21%	4%	0%	36%	0%	3%	23%	6%	0%	1%	3%	0%	0%	18%	23%	19%	0%	39%
Cl.Cl.Cl.N#Cc1ccc(CCNc2nccc(-c3cccc(CN4CCNCC4)c3)n2)cc1 [GSK2137462]	2%	0%	4%	0%	1%	0%	0%	15%	0%	0%	33%	0%	0%	27%	0%	3%	24%	9%	24%	21%
Cn1cnc2c(N)ncnc21 [SKF-97623]	2%	15%	0%	3%	0%	0%	0%	0%	19%	0%	0%	0%	0%	0%	41%	3%	0%	0%	3%	5%
Cc1cccc2c(-c3ccncn3)c(-c3ccc(F)cc3)nn12 [GW515532]	0%	0%	0%	0%	0%	0%	0%	23%	0%	0%	0%	0%	0%	5%	1%	14%	44%	10%	13%	8%
Nc1ncnc2occ(-c3ccc4c(c3)CCN4C(=O)Cc3cc(F)ccc3F)c12 [GSK2645446]	26%	0%	11%	0%	1%	2%	0%	70%	0%	0%	22%	0%	0%	4%	17%	8%	0%	0%	0%	4%
O=c1cc(N2CCOCC2)nc2n(Cc3ccccc3F)ccn12 [GSK2297428]	13%	0%	34%	0%	1%	0%	0%	0%	0%	0%	0%	0%	0%	0%	0%	2%	0%	0%	21%	0%
FC(F)(F)c1ccccc1-c1cc(-c2c[nH]nc2-c2ccccn2)ccn1 [GW679396]	10%	0%	22%	0%	9%	10%	0%	19%	0%	0%	4%	0%	1%	4%	13%	4%	18%	0%	6%	2%
CNc1nc(-c2ccc3c(N)n[nH]c3c2)cc(N2C[C@@H](C(=O)NC3CCCCC3)OC[C@H]2C)n1 [GSK2375584]	35%	0%	29%	28%	9%	0%	2%	0%	11%	0%	11%	0%	0%	4%	5%	0%	9%	6%	14%	16%
CNc1cc(-c2ccc3c(N)n[nH]c3c2)nc(N)n1 [GSK2224810]	41%	0%	16%	19%	0%	0%	0%	0%	2%	0%	14%	0%	0%	0%	26%	20%	27%	0%	0%	0%
Nc1cccc(-c2ccc3c(N)n[nH]c3c2)n1 [GSK2192730]	15%	0%	23%	0%	0%	0%	18%	7%	9%	0%	9%	0%	0%	17%	1%	0%	0%	3%	16%	5%
COc1cccc(C2=C(Nc3cc(Cl)c(O)c(Cl)c3)C(=O)NC2=O)c1 [SB-390767]	0%	0%	0%	0%	30%	1%	0%	100%	13%	28%	7%	0%	0%	0%	4%	1%	0%	15%	2%	15%
Cc1ccc(NC(=O)c2ccc(Cl)cc2)cc1-c1ccc(C(=O)Nc2ccncc2)cc1 [GSK1398467]	16%	0%	0%	0%	0%	0%	0%	5%	15%	0%	0%	0%	0%	0%	3%	5%	38%	0%	0%	0%
Cc1ccc(NC(=O)Nc2ccccc2F)cc1-c1ccc(C(=O)Nc2ccncc2)cc1 [GSK1398477]	19%	0%	0%	0%	9%	0%	0%	22%	13%	24%	16%	2%	10%	14%	7%	0%	0%	9%	0%	18%
